Measured values as given in ChEMBL document CHEMBL4513216, “Probing the Open Global Health Chemical Diversity Library for Multistage-Active Starting Points for Next-Generation Antimalarials” (ACS Infect Dis, 2020).
Screen size: about 65,000 compounds; about 2,100 (3.2%) showed an effect of 50% or more. The median lay at about -52%. The full list was thinned out, with strong results kept by preference.

What follows are molecules tested on Plasmodium falciparum (assay: Screen against P. falciparum Asexual Blood Stage (ABS), at 5uM). Details: tested at 5 uM.
Type: functional, Dd2
`O=C(c1cccnc1)N1CCN2C[C@H](OCc3ccccc3)C[C@H]2C1` was tested, and the INHIBITION was -19.2%. With `Cc1nc(CN2CCc3ncnc(C)c3CC2)cs1` the INHIBITION was -152%. In the case of `N#Cc1ccnc(NCc2cc3n(n2)CCCN(C(=O)C2CCC2)C3)c1`, the INHIBITION is reported as -89.1%. For `O=C(CCNCc1cccc(O)c1)N1CCc2sccc2C1`, the INHIBITION was 52.1%. `O=c1[nH][nH]cc1-c1ccnc(NCCN2CCCCC2)n1` gave an INHIBITION of -153%. `Clc1cc(Cl)cc(OCCN2CCC(n3cncn3)CC2)c1` gave an INHIBITION of 33.8%. `CCn1cc(NC(=O)C2CCN(Cc3nc(C(C)C)no3)CC2)cn1` showed an INHIBITION of -86%. `c1ccc(OCCCNCc2cccs2)nc1` showed an INHIBITION of 19.1%. In the case of `Cc1ccc(S(=O)(=O)N2CCCCC(N3CCN(C)CC3)C2)cc1F` (configuration not stated), the INHIBITION is reported as 39.6%. Work on `Cc1cnn(CC2CCCN2C(=O)Cc2ccc3c(c2)CCO3)c1` (configuration not stated) yielded an INHIBITION of -48.8%. In the case of `CNc1cc(-c2ccc(COCCN)cc2)c2cc[nH]c2n1`, the INHIBITION is reported as 2.35%. With `NCCc1nc(N(Cc2cncs2)C2CC2)c2ccccc2n1` the INHIBITION was -30.2%. For `CS(=O)(=O)N1CCC(c2nc3ccc(-c4cccc(F)c4)cn3n2)CC1`, the INHIBITION was -44.9%. For `CC(C)Cc1noc(CN(C)c2cc(N(C)C)ncn2)n1`, the INHIBITION was 50.4%. `CCCc1nc(N2CCCN(c3ncccn3)CC2)c2cnn(C)c2n1` was tested, and the INHIBITION was -2.15%. Work on `CN1CC2(CCN(Cc3cccc(C#N)c3)CC2)CC1=O` yielded an INHIBITION of -15.1%. Molecule `c1ccc(-c2cc(CNCCN3CCCC3)c3nnnn3c2)cc1` has an INHIBITION of -1.88%. `CC(C)NCC1OCCc2cn(C)nc21` (configuration not stated) was tested, and the INHIBITION was -22.9%. `O=C(CCN1CCCC1C1CCCCC1)N1CCc2sccc2C1` (configuration not stated) showed an INHIBITION of 59.9%. Molecule `COC1CCN(c2ccc(NC(=O)C3CC3)cc2C(F)(F)F)CC1` has an INHIBITION of 7.84%. `Cc1ccc(O)c(CNCC(C)c2nc3ccccc3o2)n1` (configuration not stated) showed an INHIBITION of 63.2%. Work on `CC1c2ncc(CN3CCN(C)CC3)n2CCN1Cc1ccccn1` (configuration not stated) yielded an INHIBITION of -124%. For `O=C1CC(c2ccncc2)C2(CCN(C(=O)c3cccs3)CC2)N1` (configuration not stated), the INHIBITION was -50.7%. For `O=C(NCC1CC1)[C@@H]1CCO[C@@H]2CCN(Cc3ccc(F)cc3)C[C@H]21`, the INHIBITION was 22.5%. For `COCC(=O)N1CCCn2c(CN3CCCC3)nnc2C1`, the INHIBITION was -108%. `CN(C)CC1(O)CCN(S(=O)(=O)c2ccc(F)cc2)C1` (configuration not stated) was tested, and the INHIBITION was 36.6%. `CCOc1cc(C=Cc2ncc(C(=O)NC)s2)ccc1OC` showed an INHIBITION of 25.6%. Work on `CCC(C)N(Cc1cccnc1)C(=O)c1ccc(F)c(O)c1` (configuration not stated) yielded an INHIBITION of -68.4%. `c1ccc2c(c1)CCN(c1ncnc3sc4c(c13)CCNC4)C2` showed an INHIBITION of -28.5%. In the case of `CC(=O)N1CCO[C@@H]2CN(S(=O)(=O)c3ccc(F)cc3)CC[C@@H]2C1`, the INHIBITION is reported as -83.8%. `COC(=O)NCC(=O)N1CCC(c2cc3ccccc3[nH]2)CC1` gave an INHIBITION of -109%. `Cc1cccc(C(=O)N2CCC3(CC2)CC(c2cnn(C)c2)CO3)c1` (configuration not stated) gave an INHIBITION of -85.1%. With `COC(=O)NCCC(=O)NC(c1ccc(Cl)cc1)C(F)(F)F` (configuration not stated) the INHIBITION was 63.6%. Work on `CC(=O)N1[C@H](CN(C)C)C[C@@H]2CN(C(=O)c3occc3C)CC[C@@H]21` yielded an INHIBITION of 55.3%. With `CCCn1ncc(CN2C[C@@H]3CCCN3C[C@H]2Cc2ccccc2)c1C` the INHIBITION was 57.8%. Work on `C/C(NC(=O)c1ccco1)=C1/C(=O)C[C@@H]2[C@H]1C2(C)C` yielded an INHIBITION of -86.3%. Molecule `Cc1nn(C)cc1-c1cc(C(F)(F)F)nn1CCC#N` has an INHIBITION of -167%. With `CN(C)CC(Nc1nc(N)nc2c1CCNCC2)c1ccccc1` (configuration not stated) the INHIBITION was -104%. `CNc1nc(C2CCCN2C(C)=O)nc2c1CN(C1CCCC1)CC2` (configuration not stated) was tested, and the INHIBITION was -71.7%. For `CC(O)CNCc1ccc(OCc2ccc3c(c2)OCCO3)cc1` (configuration not stated), the INHIBITION was -169%. `COc1cccc(Cn2ncnc2CCC(C)N2CCN(C)CC2)c1` (configuration not stated) was tested, and the INHIBITION was -99.9%. `Cc1cccc(CN2CCc3c(COCC(=O)N(C)C)nn(C)c3C2)n1` showed an INHIBITION of -107%. `CCOCC(=O)NCCn1ccc(-c2ccccn2)n1` was tested, and the INHIBITION was -74.8%. Work on `COc1cc(CNCc2ccnc(N3CCOCC3)c2)cc(OC)c1` yielded an INHIBITION of -50.4%. For `Cc1cc(C[C@@H]2CCC[C@H]2NCc2ccccc2C)on1`, the INHIBITION was 65.1%. Work on `CCc1c(C)nc2cc(C3CCN(Cc4ccccc4F)C3)nn2c1O` (configuration not stated) yielded an INHIBITION of 51.6%. For `CC(C)NC(=O)[C@H]1C[C@H]2OCC[C@H]2N(Cc2ccc3ccccc3n2)C1`, the INHIBITION was 3.39%. For `COC(=O)c1ccc(NC(C)c2ccc3c(c2)NC(=O)CO3)nn1` (configuration not stated), the INHIBITION was -143%. For `CNC(=O)[C@H]1CO[C@H]2CCN(Cc3ccc4ccccc4n3)C[C@H]2C1`, the INHIBITION was -51.5%. With `CCC[C@H]1CN(S(=O)(=O)c2cc(C)ccc2F)C[C@@H]1N` the INHIBITION was 52.5%. Work on `CC(C)c1ccc(NC(=O)Cn2cc(I)cn2)cc1` yielded an INHIBITION of -19%. With `CCc1nn(-c2cc(Oc3cc(C)ccc3C)ncn2)c(N)c1C#N` the INHIBITION was -64%.
